Measured values from PubChem BioAssay (Tox21).
Several values for one entry are separate records, joined by “and”; a condition that tells them apart may be missing. Identical values can stand only once. Records with an inconclusive call do not appear. Some compounds were tested as several samples or in several runs, with calls that do not always agree. Activity calls are given as the source filed them. Unless noted, the call rests on the fitted dose curve.

Experiments:
[1] = qHTS assay to identify small molecule agonists of the androgen receptor (AR) signaling pathway in the presence of an antagonist - cell viability counter screen (AID 1259379; active means well fitted curve in the direction sought with a large enough effect in the repeat runs; an effect the other way counts as inactive or inconclusive; further: nearly all actives have a fitted effect of over 25% in size; further: potency means the concentration at half of the fitted maximal effect)
How it was run: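 Viability counter screen: CellTiter-Fluor fluorescence, measured in the same wells as the luciferase read-out. MDA-kb2 cells, 3,000/well, with nilutamide at 3.0uM final and compounds at 15 concentrations, 16 hr at 37C, 0% CO2.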

[2] = qHTS assay to identify small molecule agonists of the estrogen receptor beta (ER-beta) signaling pathway - cell viability counter screen (AID 1259380; active means well fitted curve in the direction sought with a large enough effect in the repeat runs; an effect the other way counts as inactive or inconclusive; further: nearly all actives have a fitted effect of over 30% in size; further: potency means the concentration at half of the fitted maximal effect)
How it was run: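 Luminescence read-out (CellTiter-Glo, 30 min, room temp) taken in the same wells as the beta-lactamase reporter assay; ER-beta-UAS-bla HEK293T cells exposed to DMSO-dissolved compounds for 16 hr at 37C in 2% charcoal-stripped FBS medium.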

[3] = qHTS assay to identify small molecule antagonists of the estrogen receptor beta (ER-beta) signaling pathway - cell viability counter screen (AID 1259382; active means well fitted curve in the direction sought with a large enough effect in the repeat runs; an effect the other way counts as inactive or inconclusive;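 further: HEK293T cells carrying ER-beta-UAS-bla reporter stimulated with estradiol; series mostly up to about 92 µM; nearly all actives have a fitted effect of over 55% in size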)
How it was run: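 Luminescent ATP read-out (CellTiter-Glo, 30 min, RT) taken in the same wells as the bla reporter assay. HEK293T ER-beta-UAS-bla cells in 2% charcoal-stripped FBS were exposed to compounds with 1nM E2 for 16 hr at 37C.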

[4] = biological target: Estrogen receptor (Homo sapiens) (UniProt P03372); assay: qHTS assay to identify small molecule agonists of the estrogen receptor alpha (ER-alpha) signaling pathway in the presence of an antagonist (AID 1259383); further: nearly all actives have a fitted effect of over 15% in size; further: potency means the concentration at half of the fitted maximal effect
Sequence of Estrogen receptor (Homo sapiens) (P03372 whole entry, looked up): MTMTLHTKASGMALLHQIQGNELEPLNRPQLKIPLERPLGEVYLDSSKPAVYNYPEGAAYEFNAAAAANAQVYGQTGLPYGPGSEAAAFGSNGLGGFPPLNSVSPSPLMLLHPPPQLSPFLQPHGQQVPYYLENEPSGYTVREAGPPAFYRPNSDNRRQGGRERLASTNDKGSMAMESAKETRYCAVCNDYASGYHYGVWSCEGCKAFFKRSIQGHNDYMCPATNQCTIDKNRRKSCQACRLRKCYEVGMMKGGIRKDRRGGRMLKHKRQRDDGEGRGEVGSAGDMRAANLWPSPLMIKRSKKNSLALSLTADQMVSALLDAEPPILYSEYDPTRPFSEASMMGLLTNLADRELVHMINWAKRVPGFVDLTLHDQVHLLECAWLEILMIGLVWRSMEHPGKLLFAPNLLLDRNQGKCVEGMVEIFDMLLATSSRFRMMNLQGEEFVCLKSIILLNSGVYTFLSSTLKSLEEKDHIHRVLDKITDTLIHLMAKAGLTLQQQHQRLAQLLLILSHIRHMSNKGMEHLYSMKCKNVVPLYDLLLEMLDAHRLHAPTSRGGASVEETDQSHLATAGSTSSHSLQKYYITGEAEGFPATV
How it was run: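 Luciferase luminescence (ONE-Glo, 30min at room temperature) measured in VM7Luc4E2 cells after 22hr compound exposure at 15 concentrations, with 10.0nM ICI-182,780 final present; cells express endogenous ER-alpha and carry four EREs upstream of luciferase.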

[5] = qHTS assay to identify small molecule agonists or antagonists of the thyroid stimulating hormone receptor (TSHR) signaling pathway - wild type cell line counter screen (AID 1259384)
How it was run: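 Counter screen in untransfected Hek293: compounds (15-point titration, triplicate) plus phosphodiesterase inhibitor Ro20-1724 added after 18 h plating; 30 min RT. Intracellular cAMP via competitive d2/cryptate immunoassay, 1 h incubation.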

[6] = biological target: Thyrotropin receptor (Homo sapiens) (UniProt P16473); assay: qHTS assay to identify small molecule antagonists of the thyroid stimulating hormone receptor (TSHR) signaling pathway (AID 1259385); further: nearly all actives have a fitted effect of over 20% in size
Sequence of Thyrotropin receptor (Homo sapiens) (P16473 whole entry, looked up): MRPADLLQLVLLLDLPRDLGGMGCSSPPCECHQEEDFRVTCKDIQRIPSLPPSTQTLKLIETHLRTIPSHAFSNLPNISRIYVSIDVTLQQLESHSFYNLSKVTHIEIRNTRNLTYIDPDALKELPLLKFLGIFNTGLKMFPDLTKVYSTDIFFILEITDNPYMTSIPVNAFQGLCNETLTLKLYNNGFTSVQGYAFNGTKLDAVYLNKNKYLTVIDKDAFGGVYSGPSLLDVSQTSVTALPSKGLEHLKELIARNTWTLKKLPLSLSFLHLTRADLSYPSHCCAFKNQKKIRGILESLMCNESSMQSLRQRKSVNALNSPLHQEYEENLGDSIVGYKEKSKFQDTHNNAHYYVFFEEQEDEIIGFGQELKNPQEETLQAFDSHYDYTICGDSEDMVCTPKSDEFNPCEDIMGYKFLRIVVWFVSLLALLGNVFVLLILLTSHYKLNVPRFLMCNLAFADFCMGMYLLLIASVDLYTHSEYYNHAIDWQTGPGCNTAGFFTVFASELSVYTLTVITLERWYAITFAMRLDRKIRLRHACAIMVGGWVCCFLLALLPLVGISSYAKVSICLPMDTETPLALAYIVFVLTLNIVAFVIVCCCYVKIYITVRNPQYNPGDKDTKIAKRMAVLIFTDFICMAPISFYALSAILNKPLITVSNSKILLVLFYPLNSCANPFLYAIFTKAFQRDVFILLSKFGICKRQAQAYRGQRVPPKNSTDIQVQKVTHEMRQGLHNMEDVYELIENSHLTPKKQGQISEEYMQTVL
How it was run: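 Antagonist mode: compound-treated TSHR-expressing HEK293 cells were stimulated with 1.5 ng/mL TSH (final) in presence of Ro20-1724 for 30 min at RT. HTRF cAMP detection after 1 h; each compound tested at 15 concentrations, triplicate.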

[7] = qHTS assay to identify small molecule agonists of the estrogen receptor alpha (ER-alpha) signaling pathway in the presence of an antagonist - cell viability counter screen (AID 1259386; active means well fitted curve in the direction sought with a large enough effect in the repeat runs; an effect the other way counts as inactive or inconclusive;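 further: cells exposed to compounds for 22 h at 37 °C before the viability read; nearly all actives have a fitted effect of over 30% in size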; further: potency means the concentration at half of the fitted maximal effect)
How it was run: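 Read-out: CellTiter-Fluor fluorescence after 1hr reagent incubation, measured in the same wells as the luciferase readout. VM7Luc4E2 cells were exposed to 15 compound concentrations with 10.0nM ICI-182,780 for 22hr at 37C.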

[8] = biological target: Progesterone receptor (Homo sapiens) (UniProt P06401); assay: qHTS assay to identify small molecule agonists of the progesterone receptor (PR) signaling pathway (AID 1346784); further: nearly all actives have a fitted effect of over 30% in size; further: potency means the concentration at half of the fitted maximal effect
Sequence of Progesterone receptor (Homo sapiens) (P06401 whole entry, looked up): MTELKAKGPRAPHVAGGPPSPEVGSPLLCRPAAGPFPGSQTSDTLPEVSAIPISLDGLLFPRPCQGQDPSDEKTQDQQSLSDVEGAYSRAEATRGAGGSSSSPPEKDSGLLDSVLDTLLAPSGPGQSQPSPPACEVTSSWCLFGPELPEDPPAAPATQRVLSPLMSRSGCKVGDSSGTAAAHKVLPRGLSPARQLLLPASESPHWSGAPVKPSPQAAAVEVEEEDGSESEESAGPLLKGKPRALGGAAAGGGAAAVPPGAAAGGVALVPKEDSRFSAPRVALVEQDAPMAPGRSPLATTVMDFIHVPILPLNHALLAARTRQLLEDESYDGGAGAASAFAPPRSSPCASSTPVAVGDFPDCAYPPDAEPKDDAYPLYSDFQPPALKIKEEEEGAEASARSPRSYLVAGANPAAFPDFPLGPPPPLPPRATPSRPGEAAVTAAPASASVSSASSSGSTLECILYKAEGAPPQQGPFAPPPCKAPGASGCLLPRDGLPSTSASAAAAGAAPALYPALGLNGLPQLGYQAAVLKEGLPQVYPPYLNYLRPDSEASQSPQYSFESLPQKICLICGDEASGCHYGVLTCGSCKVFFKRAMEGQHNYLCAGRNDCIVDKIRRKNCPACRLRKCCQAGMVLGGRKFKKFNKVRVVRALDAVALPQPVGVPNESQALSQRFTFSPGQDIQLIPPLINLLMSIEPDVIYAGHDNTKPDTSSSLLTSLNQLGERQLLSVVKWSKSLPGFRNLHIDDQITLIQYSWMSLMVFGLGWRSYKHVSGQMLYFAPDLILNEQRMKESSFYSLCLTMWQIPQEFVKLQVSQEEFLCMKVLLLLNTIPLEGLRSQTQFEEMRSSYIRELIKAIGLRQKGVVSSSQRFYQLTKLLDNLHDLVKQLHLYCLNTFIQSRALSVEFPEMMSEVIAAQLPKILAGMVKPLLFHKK
How it was run: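 Seed PR-UAS-bla HEK 293T cells (2% charcoal-stripped FBS), incubate 6 hr at 37C; add compounds in DMSO, 16 hr at 37C; add LiveBLAzer B/G substrate, 2 hr RT; read fluorescence intensity.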

[9] = biological target: Progesterone receptor (Homo sapiens) (UniProt P06401); assay: qHTS assay to identify small molecule antagonists of the progesterone receptor (PR) signaling pathway (AID 1346795; active means well fitted inhibition curve with a large enough effect in the signal ratio in the repeat runs, not every such curve was filed as active; the % refers to the signal ratio; further: potency means the concentration at half of the fitted maximal effect)
How it was run: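 Screening used a GripTite HEK293T line with PR-responsive UAS-beta-lactamase. Cells were challenged with compound in the presence of 1 nM R5020 final for 16 hr at 37C; B/G FRET substrate, 2 hr room temperature, fluorescence.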

[10] = biological target: Androgen receptor (Homo sapiens) (UniProt P10275); assay: qHTS assay to identify small molecule agonists of the androgen receptor (AR) signaling pathway in the presence of an antagonist (AID 1259381); further: nearly all actives have a fitted effect of over 15% in size
Sequence of Androgen receptor (Homo sapiens) (P10275 whole entry, looked up): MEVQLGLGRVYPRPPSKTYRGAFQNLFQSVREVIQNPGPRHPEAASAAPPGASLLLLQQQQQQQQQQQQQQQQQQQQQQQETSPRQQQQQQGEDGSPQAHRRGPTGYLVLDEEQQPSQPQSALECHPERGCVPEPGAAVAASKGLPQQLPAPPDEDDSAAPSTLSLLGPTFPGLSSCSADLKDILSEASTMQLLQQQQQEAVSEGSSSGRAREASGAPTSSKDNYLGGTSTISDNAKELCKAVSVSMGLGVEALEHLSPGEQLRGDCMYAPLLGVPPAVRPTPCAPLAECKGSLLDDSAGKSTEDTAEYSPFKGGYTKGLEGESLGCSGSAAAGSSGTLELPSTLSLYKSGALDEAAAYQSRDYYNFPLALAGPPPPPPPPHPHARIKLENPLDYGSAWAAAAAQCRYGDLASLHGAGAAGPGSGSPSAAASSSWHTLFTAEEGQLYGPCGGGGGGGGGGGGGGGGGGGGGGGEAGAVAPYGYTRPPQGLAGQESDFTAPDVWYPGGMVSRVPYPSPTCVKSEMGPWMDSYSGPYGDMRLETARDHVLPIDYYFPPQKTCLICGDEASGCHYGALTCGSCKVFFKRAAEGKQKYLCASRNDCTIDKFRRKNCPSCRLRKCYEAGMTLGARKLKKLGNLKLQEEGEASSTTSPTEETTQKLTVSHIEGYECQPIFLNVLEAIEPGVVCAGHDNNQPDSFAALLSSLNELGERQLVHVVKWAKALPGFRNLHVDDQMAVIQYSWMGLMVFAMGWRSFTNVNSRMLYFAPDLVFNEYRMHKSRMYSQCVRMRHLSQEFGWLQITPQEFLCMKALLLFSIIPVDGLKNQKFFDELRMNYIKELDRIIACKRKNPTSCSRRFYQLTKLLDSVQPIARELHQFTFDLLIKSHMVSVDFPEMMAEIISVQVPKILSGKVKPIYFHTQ
How it was run: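 Luciferase read-out (ONE-Glo, 30min room temperature) in MDA-kb2 MMTV-reporter cells; agonist mode run in presence of AR antagonist nilutamide, 3.0uM final. Compounds tested as 15-point series, 16hr exposure at 37C, 0% CO2.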

Measured: Potency

CCCCCC1=CCCC1=O
inactive: [1] | [2] | [3] | [4] | [5] | [6] | [7] | [8] | [9]

CCCCCCCCCCCCOCCO
inactive: [1] | [2] | [10] | [3] | [5] | [6] | [7] | [8]

O=P(OC(CCl)CCl)(OC(CCl)CCl)OC(CCl)CCl
active: [9] 6.82 µM and 7.7 µM
inactive: [1] | [2] | [3] | [4] | [5] | [6] | [7] | [8]

CC(c1cc2ccccc2s1)N(O)C(N)=O (stereo not drawn)
inactive: [1] | [2] | [10] | [3] | [4] | [7] | [8] | [9]

CC1=C(C)S(=O)(=O)CCS1(=O)=O
inactive: [1] | [2] | [10] | [3] | [4] | [7] | [8] | [9]

O=C=NCCCCCCN=C=O
inactive: [1] | [2] | [3] | [4] | [5] | [6] | [7] | [8] | [9]

O=C(O)CC(C(=O)O)C(CC(=O)O)C(=O)O (stereo not drawn)
inactive: [1] | [2] | [3] | [4] | [5] | [6] | [7] | [8] | [9]

O=C(O)c1cc(=O)c2c(OCC(O)COc3cccc4oc(C(=O)O)cc(=O)c34)cccc2o1
inactive: [1] | [2] | [3] | [4] | [5] | [6] | [7] | [8] | [9]

COc1cc(Cc2cnc(N)nc2N)cc(OC)c1OC
5.43 µM (active) and inactive: [8]
inactive: [1] | [2] | [3] | [4] | [5] | [6] | [7] | [9]

CC(C)c1ccc(S(=O)(=O)O)cc1
inactive: [1] | [2] | [3] | [4] | [5] | [6] | [7] | [8] | [9]

O=c1[nH]c(=O)n([C@H]2C[C@H](O)[C@@H](CO)O2)cc1Br
inactive: [1] | [2] | [3] | [4] | [5] | [6] | [7] | [8] | [9]

CCCCN(CCCC)CCCC
inactive: [1] | [2] | [3] | [4] | [5] | [6] | [7] | [8] | [9]

CCCCC(CC)COC(=O)CCCCC(=O)OCC(CC)CCCC (stereo not drawn)
inactive: [1] | [2] | [3] | [4] | [5] | [6] | [7] | [8] | [9]

CC(=O)Nc1cccc(O)c1
24.2 µM (active) and inactive: [8]
inactive: [1] | [2] | [3] | [4] | [5] | [6] | [7] | [9]

CC(C)(N)CO
inactive: [1] | [2] | [3] | [4] | [5] | [6] | [7] | [8] | [9]

CCc1cccc(C)c1N
inactive: [1] | [2] | [10] | [3] | [4] | [5] | [6] | [7] | [8] | [9]

O=C(O)c1cc(O)c(O)c(O)c1
55 µM (active) and inactive: [1]
active: [7] 55 µM
inactive: [2] | [3] | [4] | [5] | [6] | [8] | [9]

C=C(C)C(=O)Nc1ccc(Cl)c(Cl)c1
active: [2] 55 µM and 54.3 µM | [9] 24.6 µM and 48.4 µM
inactive: [1] | [3] | [4] | [5] | [6] | [7] | [8]

O=C(O)c1ccc2c(c1)C(=O)OC2=O
inactive: [1] | [2] | [10] | [3] | [4] | [5] | [6] | [7] | [8] | [9]

C=CCOC(=O)c1ccccc1C(=O)OCC=C
inactive: [1] | [2] | [3] | [4] | [5] | [6] | [7] | [8] | [9]

COS(C)(=O)=O
inactive: [1] | [2] | [3] | [4] | [5] | [6] | [7]

CCCCCOC(C)=O
inactive: [1] | [2] | [3] | [4] | [5] | [6] | [7] | [8]

FC(F)(F)c1ccc(Cl)c(Cl)c1
inactive: [1] | [2] | [10] | [3] | [4] | [5] | [6] | [7] | [8] | [9]

Fc1ccc(Br)cc1
inactive: [1] | [2] | [3] | [5] | [6] | [7] | [8] | [9]
61.8 µM (active) and inactive: [4]

OCCOCCOCCO
inactive: [1] | [2] | [10] | [3] | [4] | [5] | [6] | [7] | [8] | [9]
